Test results: PubChem BioAssay (EPA / NIEHS)
Where a structure was tested more than once in an assay, its records may differ in their call. Calls of active or inactive are those of the source. How the source made its calls: active means hit-call score of the fitted dose curve at least 0.9, where 1 is the maximum; inactive means score below 0.9.

Experiments:
[1] = APR_HepG2_P-H2AX_72hr: Apredica 72-hour HepG2 Assay for H2AX Phosphorylation (AID 2282916); details: imaging, actives raise or lower the signal;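 further: phospho-histone H2A.x immunostain intensity per cell marking DNA damage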
Method in brief: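 HepG2; cpd 0.39–200 uM ×10 conc, duplicates; 0.5% DMSO; 72 hr. Fix 3.7% formaldehyde 30 min RT, 0.5% Triton X-100 10 min. Anti-phospho-H2A.x 1:200 + Hoechst 2 ug/mL, 60 min RT; ArrayScan imaging.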

[2] = APR_HepG2_MitoticArrest_72hr: Apredica 72-hour HepG2 Assay for Mitotic Arrest (AID 2282918); details: high-content imaging, actives raise or lower the signal
Method in brief: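 Read-out is phospho-histone H3 immunofluorescence with Hoechst nuclear segmentation, imaged at 20x. Human HepG2 liver cells received ten concentrations (0.39–200 uM, final DMSO 0.5% v/v) for 72 hr before fixation. Gain or loss of signal was fitted relative to DMSO.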

[3] = APR_HepG2_MicrotubuleCSK_72hr: Apredica 72-hour HepG2 Assay for Microtubule CSK Stabilty (AID 2282919); details: HepG2 microtubule cytoskeleton, high-content imaging, actives raise or lower the signal
Method in brief: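 Read-out is tubulin fluorescence intensity from high-content imaging of HepG2 cells, with nuclei identified by Hoechst 33342. Treatment lasts 72 h at 0.39–200 uM, and curves are fitted bidirectionally against the DMSO negative control.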

[4] = APR_HepG2_P-H2AX_24hr: Apredica 24-hour HepG2 Assay for H2AX Phosphorylation (AID 2282920); details: high-content imaging, actives raise or lower the signal
Method in brief: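 HepG2, 24 hr, cpd 0.39–200 uM (10 conc, duplicate), DMSO 0.5% v/v final. Fix 3.7% formaldehyde, Triton X-100 permeabilize, anti-phospho-H2A.x 1:200 + Hoechst 2 ug/mL. Imaged, bidirectional fit vs DMSO.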

[5] = APR_HepG2_StressKinase_72hr: Apredica 72-hour HepG2 Assay for Stress Kinase (AID 2282921); details: HepG2 stress kinase (phospho-c-Jun) imaging, actives raise or lower the signal
Method in brief: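 Dose 0.39–200 uM (10 pts, duplicate), 0.5% DMSO; 72 h; fix 3.7% formaldehyde 30 min RT; Triton permeabilize; anti-phospho-c-Jun/Cy3 + Hoechst 60 min RT; image 20x; fit gain/loss vs DMSO.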

[6] = APR_HepG2_StressKinase_24hr: Apredica 24-hour HepG2 Assay for Stress Kinase (AID 2282922); details: HepG2 stress kinase (phospho-c-Jun) imaging, actives raise or lower the signal
Method in brief: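 HepG2, 24 hr dosing, 0.39–200 uM in duplicate, 0.5% DMSO; formaldehyde fix (3.7%), 0.5% Triton X-100; anti-phospho-c-Jun + Cy3 secondary, Hoechst counterstain; ArrayScan imaging; bidirectional curve fit vs DMSO baseline.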

[7] = APR_HepG2_p53Act_72hr: Apredica 72-hour HepG2 Assay for p53 Activation (AID 2282923); details: high-content imaging, actives raise or lower the signal;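 further: average cellular p53 protein immunofluorescence intensity in HepG2 cells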
Method in brief: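 10-pt conc. 0.39–200 uM, duplicate, 0.5% DMSO; 72 hr exposure; 3.7% formaldehyde fix, 0.5% Triton perm; sheep anti-p53/Cy5 + Hoechst; ArrayScan 20x, 6 images/well; gain/loss fit vs DMSO.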

[8] = APR_HepG2_MitoMass_72hr: Apredica 72-hour HepG2 Assay for Mitochondrial Mass (AID 2282924); details: high-content imaging, actives raise or lower the signal;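 further: MitoTracker Red CMXRos stain intensity per cell imaged as mitochondrial mass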
Method in brief: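 HepG2, 72 hr cmpd, 10 conc 0.39–200 uM in dup, DMSO 0.5% v/v. MitoTracker Red CMXRos 250 nM 30 min pre-fix; formaldehyde 3.7% fix 30 min RT. HCS imaging, gain/loss fit vs DMSO.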

[9] = APR_HepG2_NuclearSize_72hr: Apredica 72-hour HepG2 Assay for Nuclear Size (AID 2282925); details: high-content imaging, actives raise or lower the signal
Method in brief: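 HepG2; cpd 0.39–200 uM, 10 conc, duplicate; 72 h; DMSO 0.5% v/v; fix 3.7% formaldehyde 30 min RT; Triton permeabilization; Hoechst 2 ug/mL; HCS imaging 20x; nuclear diameter; gain/loss fit vs DMSO.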

[10] = ATG_CRE_CIS: Attagene CIS-FACTORIAL HepG2 Assay for human cAMP Responsive Element (CRE) binding protein 3 (AID 2282926); details: HepG2 CRE cis-reporter, Attagene multiplexed mRNA; actives raise or lower the signal
Method in brief: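 Human liver HepG2, transient MRTU transfection, 24 h compound exposure. Total RNA → oligo(dT) RT → PCR → 6-FAM primer extension → HpaI cut → CE. Activity called both directions vs DMSO.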

[11] = target: CCAAT/enhancer-binding protein beta (Homo sapiens) (UniProt P17676); experiment: ATG_C_EBP_CIS: Attagene CIS-FACTORIAL HepG2 Assay for human CCAAT/Enhancer Binding Protein (C/EBP) beta (AID 2282927); details: HepG2 Attagene cis-factorial transcription factor reporter; actives raise or lower the signal
Method in brief: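 Endogenous transcription factor activity in human liver HepG2 cells is inferred from induction of a CEBPB-linked reporter mRNA. Exposure lasts 24 h; activity is fitted in both directions relative to DMSO.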

[12] = ATG_CMV_CIS: Attagene CIS-FACTORIAL HepG2 Assay for human CMV (Internal Marker) (AID 2282928); details: HepG2 CMV promoter reporter, transcription factor profiling; actives raise or lower the signal;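 further: endpoint acts as a background internal control marker rather than a target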
Method in brief: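 CMV internal-marker background readout in transiently transfected HepG2 cells bearing cis-regulated reporter units. Reporter mRNA is measured 24 h after dosing by RT-PCR and capillary electrophoresis, with bidirectional fitting against DMSO.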

[13] = ATG_DR4_LXR_CIS: Attagene CIS-FACTORIAL HepG2 Assay for human Liver X Receptor (LXR), DR4 submotif (AID 2282929); details: HepG2 Attagene DR4 cis-reporter, mRNA transcription; actives raise or lower the signal
Method in brief: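 The endpoint is DR4-element-driven reporter transcripts after 24 h chemical exposure of transfected HepG2 cells. These were measured via RT-PCR and capillary electrophoresis, and gain or loss of signal was fitted relative to DMSO controls.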

[14] = target: Aryl hydrocarbon receptor (Homo sapiens) (UniProt P35869); experiment: ATG_Ahr_CIS: Attagene CIS-FACTORIAL HepG2 Assay for human Aryl Hydrocarbon Receptor (Ahr) (AID 2282930); details: HepG2 AhR cis-factorial reporter transcription; actives raise or lower the signal
Method in brief: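 Transient MRTU transfection of HepG2 → 24 h compound exposure → total RNA, oligo(dT) RT → PCR, 6-FAM extension, HpaI cut → CE fluorescence. DMSO = baseline; bidirectional curve fit.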

[15] = ATG_AP_1_CIS: Attagene CIS-FACTORIAL HepG2 Assay for human Activator Protein 1 (AP-1) (AID 2282931); details: HepG2 Attagene cis-factorial AP-1 reporter mRNA; actives raise or lower the signal
Method in brief: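 Readout is reporter transcript level from endogenous transcription factor activity, quantified by RT-PCR with fluorescent primer extension and capillary electrophoresis. Transiently transfected HepG2 cells, 24 h exposure. Curves fitted both directions versus DMSO.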

[16] = ATG_AP_2_CIS: Attagene CIS-FACTORIAL HepG2 Assay for human Activator Protein 2 (AP-2) (AID 2282932); details: HepG2 AP-2 cis-reporter, Attagene transcription factor profiling; actives raise or lower the signal
Method in brief: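 HepG2, transient MRTU transfection, cis-regulated reporters; 24 h compound exposure; RNA isolated, RT-PCR, 6-FAM labelling, HpaI digest, CE fluorescence. DMSO = negative control/baseline, bidirectional fit.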

[17] = ATG_BRE_CIS: Attagene CIS-FACTORIAL HepG2 Assay for human Bone Morphogenetic Protein (BMP) Response Element (BRE) (AID 2282933); details: HepG2 BMP response element reporter, Attagene transcription factor profiling; actives raise or lower the signal
Method in brief: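 Transient MRTU transfection of human HepG2 liver cells; 24 h compound treatment; total RNA isolated, reverse-transcribed, PCR-amplified, 6-FAM labelled, HpaI-cut, capillary electrophoresis. DMSO = negative control/baseline, bidirectional fit.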

[18] = target: Retinoic acid receptor alpha (Homo sapiens) (UniProt P10276); experiment: ATG_DR5_RAR_CIS: Attagene CIS-FACTORIAL HepG2 Assay for human Retinoic Acid Receptor Alpha (RARE), DR5 submotif (AID 2282934); details: HepG2 Attagene cis-factorial RARE DR5 reporter, mRNA; actives raise or lower the signal;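 on AC50: reporter responds to endogenous RAR alpha beta and gamma in HepG2 not RARA alone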
Method in brief: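 Transient MRTU transfection of HepG2; 24 h compound treatment; TriZol RNA, oligo(dT) RT, PCR, FAM labelling, capillary electrophoresis. Bidirectional fit vs DMSO. Endogenous TF activity at DR5 RARE.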

[19] = target: Transcription factor E2F1 (Homo sapiens) (UniProt Q01094); experiment: ATG_E2F_CIS: Attagene CIS-FACTORIAL HepG2 Assay for human E2F Transcription Factor 1 (AID 2282935); details: HepG2 Attagene cis-reporter, E2F reporter RNA transcripts; actives raise or lower the signal
Method in brief: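 Cis-element reporter mRNA induction in transiently transfected HepG2, 24 h exposure. Activity fitted in both directions relative to DMSO negative control.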

[20] = APR_HepG2_MitoMembPot_72hr: Apredica 72-hour HepG2 Assay for Mitochondrial Membrane Potential (AID 2282917); details: imaging, actives raise or lower the signal
Method in brief: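 Membrane potential read by MitoTracker Red CMXRos (250 nM, 30 min, pre-fixation) fluorescence imaging of HepG2 after 72 hr exposure. Ten concentrations, 0.39–200 uM, duplicate wells, 0.5% DMSO; fitted in both directions against DMSO baseline.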

Measured: AC50

Chain of Retinoic acid receptor alpha (Homo sapiens) (P10276 whole entry, looked up): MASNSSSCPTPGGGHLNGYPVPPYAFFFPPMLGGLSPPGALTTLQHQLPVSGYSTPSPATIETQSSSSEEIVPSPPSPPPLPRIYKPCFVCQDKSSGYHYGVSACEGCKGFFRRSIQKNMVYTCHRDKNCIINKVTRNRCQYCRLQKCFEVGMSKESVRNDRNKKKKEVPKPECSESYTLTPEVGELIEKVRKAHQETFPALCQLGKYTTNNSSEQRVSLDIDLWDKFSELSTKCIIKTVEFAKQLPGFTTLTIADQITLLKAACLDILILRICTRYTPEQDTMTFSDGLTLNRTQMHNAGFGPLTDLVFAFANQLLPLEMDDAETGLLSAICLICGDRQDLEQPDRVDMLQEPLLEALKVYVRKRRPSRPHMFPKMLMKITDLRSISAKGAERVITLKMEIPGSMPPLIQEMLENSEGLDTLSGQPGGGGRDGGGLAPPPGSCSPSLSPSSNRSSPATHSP
Chain of Transcription factor E2F1 (Homo sapiens) (Q01094 whole entry, looked up): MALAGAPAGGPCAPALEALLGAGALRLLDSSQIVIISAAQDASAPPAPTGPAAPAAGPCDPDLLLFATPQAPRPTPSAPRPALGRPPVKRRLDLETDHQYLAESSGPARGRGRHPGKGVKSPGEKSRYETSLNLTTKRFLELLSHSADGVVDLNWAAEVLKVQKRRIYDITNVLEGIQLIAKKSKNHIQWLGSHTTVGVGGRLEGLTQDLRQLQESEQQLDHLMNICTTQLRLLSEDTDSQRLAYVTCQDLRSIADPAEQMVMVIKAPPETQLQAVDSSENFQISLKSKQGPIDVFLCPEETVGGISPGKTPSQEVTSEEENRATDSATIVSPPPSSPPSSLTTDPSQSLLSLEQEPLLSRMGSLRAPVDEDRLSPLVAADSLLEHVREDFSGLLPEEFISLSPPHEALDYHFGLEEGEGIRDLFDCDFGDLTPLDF
Chain of Aryl hydrocarbon receptor (Homo sapiens) (P35869 whole entry, looked up): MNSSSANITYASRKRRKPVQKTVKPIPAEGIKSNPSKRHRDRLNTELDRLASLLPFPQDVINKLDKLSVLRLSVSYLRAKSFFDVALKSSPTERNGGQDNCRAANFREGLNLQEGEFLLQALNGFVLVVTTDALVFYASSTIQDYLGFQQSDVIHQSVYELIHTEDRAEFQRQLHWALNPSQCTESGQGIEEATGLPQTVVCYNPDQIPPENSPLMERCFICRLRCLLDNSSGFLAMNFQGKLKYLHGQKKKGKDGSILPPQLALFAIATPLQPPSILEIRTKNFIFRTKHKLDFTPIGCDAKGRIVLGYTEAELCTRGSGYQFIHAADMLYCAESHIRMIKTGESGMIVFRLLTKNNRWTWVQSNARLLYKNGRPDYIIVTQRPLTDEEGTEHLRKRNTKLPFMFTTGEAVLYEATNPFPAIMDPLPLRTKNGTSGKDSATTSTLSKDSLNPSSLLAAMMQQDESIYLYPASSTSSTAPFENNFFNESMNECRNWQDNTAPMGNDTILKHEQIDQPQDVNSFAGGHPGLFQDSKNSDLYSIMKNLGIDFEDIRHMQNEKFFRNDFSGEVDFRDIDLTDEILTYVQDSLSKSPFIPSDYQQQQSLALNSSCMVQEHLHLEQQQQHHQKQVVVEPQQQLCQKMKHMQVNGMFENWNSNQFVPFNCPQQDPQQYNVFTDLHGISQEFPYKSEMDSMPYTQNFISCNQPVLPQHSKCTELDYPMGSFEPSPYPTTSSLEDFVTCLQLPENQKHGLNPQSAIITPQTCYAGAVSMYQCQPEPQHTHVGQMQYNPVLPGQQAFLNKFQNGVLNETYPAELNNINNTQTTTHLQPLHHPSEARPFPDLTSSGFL
Chain of CCAAT/enhancer-binding protein beta (Homo sapiens) (P17676 whole entry, looked up): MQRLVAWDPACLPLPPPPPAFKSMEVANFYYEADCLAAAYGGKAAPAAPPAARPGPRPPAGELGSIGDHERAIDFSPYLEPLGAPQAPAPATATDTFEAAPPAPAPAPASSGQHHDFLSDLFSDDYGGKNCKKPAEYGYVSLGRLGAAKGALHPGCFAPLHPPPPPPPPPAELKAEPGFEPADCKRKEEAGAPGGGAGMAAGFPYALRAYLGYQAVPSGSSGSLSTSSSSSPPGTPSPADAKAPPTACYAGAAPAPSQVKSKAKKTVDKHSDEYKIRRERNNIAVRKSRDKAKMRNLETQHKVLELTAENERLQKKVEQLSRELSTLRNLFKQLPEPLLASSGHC

Clc1ccccc1C(c1ccccc1)(c1ccccc1)n1ccnc1
active: [1] 25.8 µM | [2] 24.8 µM | [4] 79.4 µM | [5] 29.3 µM | [6] 62 µM | [7] 29.8 µM | [9] 55.5 µM | [12] 17.8 µM | [13] 1.48 µM | [14] 3.01 µM | [15] 10.4 µM | [17] 11.1 µM
inactive: [3] | [8] | [10] | [11] | [16] | [18] | [19]

C[C@]12CC[C@@H]3c4ccc(O)cc4CC[C@H]3[C@@H]1CCC2=O
active: [15] 24.5 µM
inactive: [1] | [20] | [2] | [3] | [4] | [5] | [6] | [8] | [9] | [10] | [11] | [12] | [13] | [15] | [16] | [17] | [19]

Cc1ncc(CO)c(CO)c1O
inactive: [1] | [2] | [3] | [4] | [5] | [6] | [7] | [8] | [9] | [10] | [11] | [12] | [13] | [14] | [15] | [16] | [17] | [19]

O=C1O[C@H]([C@@H](O)CO)C(O)=C1O
active: [1] 11.2 µM | [2] 7.73 µM | [7] 10.5 µM | [9] 11.1 µM | [14] 62 µM
inactive: [3] | [4] | [5] | [6] | [8] | [10] | [11] | [12] | [13] | [14] | [15] | [16] | [17] | [19]

O=C1c2ccccc2C(=O)N1CCc1noc(-c2ccc(CN3CCCCCC3)s2)n1
active: [15] 24.7 µM | [17] 56.6 µM
inactive: [1] | [2] | [3] | [4] | [5] | [6] | [7] | [8] | [9] | [10] | [11] | [12] | [14] | [16] | [18] | [19]

O=C=NCCCCCCN=C=O
inactive: [1] | [2] | [3] | [4] | [5] | [6] | [7] | [8] | [9] | [10] | [11] | [12] | [14] | [15] | [16] | [17] | [18] | [19]

CCCCOC(=O)CC(CC(=O)OCCCC)(OC(C)=O)C(=O)OCCCC
active: [1] 56.2 µM | [2] 42 µM | [3] 43.6 µM | [5] 56.4 µM | [7] 57.9 µM | [17] 42.6 µM
inactive: [20] | [4] | [6] | [8] | [9] | [10] | [11] | [12] | [14] | [15] | [16] | [17] | [19]

CC1=CC(=O)/C(=C(/C)O)C(=O)O1
inactive: [1] | [20] | [2] | [3] | [4] | [5] | [6] | [7] | [8] | [9] | [10] | [11] | [12] | [15] | [16] | [17] | [18] | [19]

C[C@]12CC[C@@H]3c4ccc(O)cc4CC[C@H]3[C@@H]1CC[C@H]2O
active: [4] 62.4 µM | [12] 27.5 µM [middle of 4 runs] | [14] 49 µM | [18] 5.92 µM
inactive: [1] | [2] | [3] | [5] | [6] | [7] | [8] | [9] | [10] | [11] | [13] | [14] | [15] | [16] | [17] | [18] | [19]

OC12N=C(c3ccccc3)SC1Cc1cc(Cl)ccc12 (configuration not stated)
inactive: [3] | [4] | [5] | [6] | [7] | [8] | [9] | [10] | [11] | [12] | [13] | [16] | [17] | [18] | [19]
active: [1] 52.1 µM | [20] 0.548 µM | [2] 46.8 µM | [14] 2.32 µM | [15] 3.8 µM

O=C(O)c1ccccc1-n1cc(C(=O)O)c(=O)c2cc(Nc3c(F)cc(F)cc3Cl)c(Cl)cc21
inactive: [1] | [20] | [2] | [3] | [4] | [5] | [6] | [7] | [8] | [9] | [10] | [11] | [12] | [14] | [15] | [16] | [17] | [18] | [19]

O=c1ccc2ccccc2o1
inactive: [1] | [2] | [3] | [4] | [5] | [6] | [7] | [8] | [9] | [10] | [11] | [12] | [13] | [14] | [15] | [16] | [17] | [18] | [19]
active: [20] 100 µM
